Test results as given in PubChem BioAssay AID1315 (University of Pittsburgh Molecular Library Screening Center, 2008).
This is one part of the list. Values without a mark were called inactive. How the calls were made is not given here.

Assay: FP signal artefacts, PKD1 kinase format – biochemical, fluorescence polarization, 140K library, artefact control for PKD1 inhibitor project (AID 1315)
Settings: PKD1 FP assay interference counter-screen, at 10 µM, stronger effect = higher value

Question: With Cc1ccc(NC(=O)C2CCCN(S(=O)(=O)c3c(C)noc3C)C2)c(C)c1 (stereo not drawn) as the compound, how does the inhibition read?
Answer: -13.6%

Question: With COc1ccccc1C(=O)NN1C(=O)C2C3C=CC(O3)C2C1=O (stereo not drawn) as the compound, how does the inhibition read?
Answer: -4.38%

Question: For COc1ccc(Nc2cc(C)nc(-n3nc(C)cc3C)n2)cc1, which inhibition is on record?
Answer: -21.9%
